From PubChem BioAssay (NCI)
Compounds without any hit were thinned out: in the full panel of roughly 83,000, 20% have a hit.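 The test compound was applied at a single concentration to cells in 96-well plates for 48 hours, and percent growth was recorded.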 Calls of active or inactive are those of the source. The calls were made as follows: active = growth percent below 10; inactive = the rest.

How the values were obtained:
Assay in all cases: NCI-60 one-dose screen, 48 h (100 = growth as untreated, 0 = no growth, -100 = all killed)
HT29 colon = settings: 10 µM unless noted
SNB-75 CNS = settings: 10 µM unless noted
SNB-19 CNS = settings: 10 µM unless noted
U251 CNS = settings: 10 µM unless noted
PC-3 prostate = settings: 10 µM unless noted
SK-MEL-5 melanoma = settings: 10 µM unless noted
UACC-62 melanoma = settings: 10 µM unless noted
LOX IMVI melanoma = settings: 10 µM unless noted
SK-MEL-28 melanoma = settings: 10 µM
SK-MEL-2 melanoma = settings: 10 µM unless noted
EKVX NSCLC = settings: 10 µM unless noted
SN12C renal = settings: 10 µM unless noted
UO-31 renal = settings: 10 µM unless noted
TK-10 renal = settings: 10 µM unless noted
ACHN renal = settings: 10 µM unless noted
CAKI-1 renal = settings: 10 µM unless noted
A498 renal = settings: 10 µM unless noted
CCRF-CEM leukemia = settings: 10 µM unless noted
MOLT-4 leukemia = settings: 10 µM unless noted
SR leukemia = settings: 10 µM unless noted

Measured: growth

O=C1CCC(N2C(=O)c3cccc(NCCCCCCOc4ccc(Nc5nccc(Nc6ccccc6)n5)cc4)c3C2=O)C(=O)N1 (stereo not given)
inactive: HT29 colon 88.1% | SNB-75 CNS 89% | SNB-19 CNS 86.3% | U251 CNS 83.3% | PC-3 prostate 73.4% | UACC-62 melanoma 71.3% | LOX IMVI melanoma 88.1% | SK-MEL-28 melanoma 82.9% | SK-MEL-2 melanoma 82.5% | EKVX NSCLC 77.3% | SN12C renal 79% | UO-31 renal 77.8% | TK-10 renal 108% | ACHN renal 74.8% | CAKI-1 renal 63.8% | A498 renal 74.6% | CCRF-CEM leukemia 66.1% | MOLT-4 leukemia 55.2% | SR leukemia 68.5%
active: SK-MEL-5 melanoma 7.47%

COc1ccc2sc3c(NCCCN)nc4ccccc4c3c(=O)c2c1
active: HT29 colon -47.8% | U251 CNS -58.1% | LOX IMVI melanoma -87.2% | CCRF-CEM leukemia 0.782% | MOLT-4 leukemia -17.3% | SR leukemia 2.94%
inactive: SNB-75 CNS 48.3% | SNB-19 CNS 69.6% | PC-3 prostate 48.8% | SK-MEL-5 melanoma 84.3% | UACC-62 melanoma 61% | SK-MEL-28 melanoma 84.8% | SK-MEL-2 melanoma 96.2% | EKVX NSCLC 57.5% | SN12C renal 81.3% | UO-31 renal 67.1% | TK-10 renal 74.8% | ACHN renal 48.7% | CAKI-1 renal 73% | A498 renal 49.8%

CS(=O)(=O)Nc1ccc(C(=O)NC(C(=O)NO)c2ccc(-c3cccc(F)c3)cc2)cc1 (stereo not given)
inactive: HT29 colon 53.2% | SNB-75 CNS 24.8% | SNB-19 CNS 45.2% | U251 CNS 94.1% | PC-3 prostate 86.9% | SK-MEL-5 melanoma 48% | UACC-62 melanoma 79% | LOX IMVI melanoma 44.8% | SK-MEL-28 melanoma 91.8% | SK-MEL-2 melanoma 73.6% | EKVX NSCLC 97.4% | SN12C renal 75.3% | UO-31 renal 19.3% | TK-10 renal 30.3% | ACHN renal 58.7% | CAKI-1 renal 49.9% | A498 renal 95.6% | CCRF-CEM leukemia 95.1% | MOLT-4 leukemia 103% | SR leukemia 78.8%

COc1cc(/C=C/C(=O)c2ccc(Cl)cc2)cc(CN2CCCCC2)c1O
inactive: HT29 colon 19.4% | SNB-75 CNS 70.9% | SNB-19 CNS 85.4% | U251 CNS 74.6% | PC-3 prostate 90.6% | SK-MEL-5 melanoma 90.7% | UACC-62 melanoma 87.4% | LOX IMVI melanoma 87.4% | SK-MEL-28 melanoma 97.9% | SK-MEL-2 melanoma 108% | EKVX NSCLC 89.5% | SN12C renal 93.1% | UO-31 renal 58.5% | TK-10 renal 115% | ACHN renal 87.1% | CAKI-1 renal 85.2% | A498 renal 82.6% | CCRF-CEM leukemia 58.8% | MOLT-4 leukemia 64.3% | SR leukemia 34%

O=c1c(-c2nc3ccccc3[nH]2)cc2ccccc2n1Cc1cn(Cc2ccccc2Cl)nn1
active: HT29 colon 0.454% | SNB-75 CNS -41.2% | SK-MEL-5 melanoma 0.0348% | SK-MEL-28 melanoma 1.94% | UO-31 renal -65.7%
inactive: SNB-19 CNS 54.8% | U251 CNS 37.9% | PC-3 prostate 36.6% | UACC-62 melanoma 22.1% | LOX IMVI melanoma 12.8% | SK-MEL-2 melanoma 94.1% | EKVX NSCLC 74.8% | SN12C renal 12% | TK-10 renal 31% | ACHN renal 12.2% | CAKI-1 renal 77.4% | A498 renal 67% | CCRF-CEM leukemia 65.2% | MOLT-4 leukemia 32.5% | SR leukemia 11.5%

Cn1c(/C=C(\C#N)c2ccccc2)nc2c(N3CCOCC3)nc(Cl)nc21
inactive: SNB-19 CNS 56.9% | SR leukemia 10.7%
active: HT29 colon -54.6% | SNB-75 CNS -94.9% | U251 CNS 3.21% | PC-3 prostate -62.3% | SK-MEL-5 melanoma -53.8% | UACC-62 melanoma -86.1% | LOX IMVI melanoma -87.9% | SK-MEL-28 melanoma -78.6% | SK-MEL-2 melanoma -34.4% | EKVX NSCLC -72.4% | SN12C renal -58.6% | UO-31 renal -100% | TK-10 renal -63.6% | ACHN renal -96.2% | CAKI-1 renal -96.9% | A498 renal 2.31% | CCRF-CEM leukemia 2.94% | MOLT-4 leukemia -12.4%

CNCCNc1nc2ccccc2c2c(=O)c3cccc(OC)c3sc12
active: HT29 colon -17.5% | U251 CNS -45.2% | A498 renal 3.67% | MOLT-4 leukemia 0.177% | SR leukemia -1.21%
inactive: SNB-75 CNS 26.2% | SNB-19 CNS 42% | PC-3 prostate 26.1% | SK-MEL-5 melanoma 57.9% | UACC-62 melanoma 44.4% | LOX IMVI melanoma 12.2% | SK-MEL-28 melanoma 62.3% | SK-MEL-2 melanoma 73.1% | EKVX NSCLC 22.8% | SN12C renal 45.2% | UO-31 renal 24.9% | TK-10 renal 44.1% | ACHN renal 12.5% | CAKI-1 renal 36.1% | CCRF-CEM leukemia 12.2%
